Experimental data published in the supplement of paper PMC10681739.

Tests used:
[1] = biological target: T1, ETS1 (UniProt P14921); assay: ETS1 binding intensity (PBM fluorescence), ETS1 alone (arbitrary fluorescence units); higher = stronger binding; details: ETS1 concentration 1 nM; RUNX1 concentration 0 nM
T1 sequence: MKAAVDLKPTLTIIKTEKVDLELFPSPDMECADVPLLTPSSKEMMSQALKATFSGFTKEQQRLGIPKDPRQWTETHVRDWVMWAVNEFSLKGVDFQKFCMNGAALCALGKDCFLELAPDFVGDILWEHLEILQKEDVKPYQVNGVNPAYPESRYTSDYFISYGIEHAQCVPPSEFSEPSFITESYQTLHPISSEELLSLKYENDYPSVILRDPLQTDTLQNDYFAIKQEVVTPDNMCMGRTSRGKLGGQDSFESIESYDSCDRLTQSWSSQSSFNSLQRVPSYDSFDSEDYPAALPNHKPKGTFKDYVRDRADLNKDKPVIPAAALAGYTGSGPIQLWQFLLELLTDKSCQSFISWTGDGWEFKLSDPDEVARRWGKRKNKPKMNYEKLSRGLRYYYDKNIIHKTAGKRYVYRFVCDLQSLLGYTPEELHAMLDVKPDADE

[2] = biological target: RUNX1 (UniProt Q01196); assay: RUNX1 binding intensity (PBM fluorescence), RUNX1 alone (arbitrary fluorescence units); higher = stronger binding; details: RUNX1 concentration 2 nM; ETS1 concentration 0 nM
Chain of RUNX1 (Q01196 whole entry): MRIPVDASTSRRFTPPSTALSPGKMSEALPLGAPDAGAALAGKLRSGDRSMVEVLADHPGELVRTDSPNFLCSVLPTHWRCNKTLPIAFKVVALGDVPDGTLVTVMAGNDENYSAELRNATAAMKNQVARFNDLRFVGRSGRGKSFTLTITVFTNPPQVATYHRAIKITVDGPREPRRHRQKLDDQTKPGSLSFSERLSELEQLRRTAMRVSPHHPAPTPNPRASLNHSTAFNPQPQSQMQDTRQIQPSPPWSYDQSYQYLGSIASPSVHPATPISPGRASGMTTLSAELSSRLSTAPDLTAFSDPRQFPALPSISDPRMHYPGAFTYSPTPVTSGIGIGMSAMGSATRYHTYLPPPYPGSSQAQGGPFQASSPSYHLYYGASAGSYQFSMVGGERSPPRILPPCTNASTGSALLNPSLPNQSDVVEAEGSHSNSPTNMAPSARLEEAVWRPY
Method: (§1)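 Cooperative gcPBM on 36-bp genomic probes with neighbouring ETS1 and RUNX1 sites. Recombinant human RUNX1 (2 nM) was incubated alone or with ETS1 (25 nM) and detected with anti-RUNX1 antibody plus Alexa488 secondary. Values are medians over 4 replicate spots; the RUNX1+ETS1 data were normalised to the RUNX1-only data. The probes sit in constant array flanks that are not printed.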

[3] = biological target: RUNX1 (UniProt Q01196); assay: RUNX1 binding intensity (PBM fluorescence) in presence of ETS1, normalised to RUNX1-only experiment (arbitrary fluorescence units); higher = stronger binding; details: RUNX1 concentration 2 nM; ETS1 concentration 25 nM
Method: as §1
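Wherever RUNX1 binding intensity (PBM fluorescence) in presence of ETS1, normalised to RUNX1-only experiment is given: Full-length recombinant human ETS1 or RUNX1 bound to double-stranded 36-bp genomic probes on microarrays, detected by protein-specific primary antibody and Alexa488 secondary, spot fluorescence as median of four replicate spots.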
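Wherever RUNX1 binding intensity (PBM fluorescence), RUNX1 alone is given: Full-length recombinant human RUNX1 bound to double-stranded 36-bp genomic probes on a high-density microarray, scored as Alexa488 fluorescence per spot via anti-RUNX1 antibody, median of four replicate spots.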

Sequence	ETS1 binding intensity [1]	RUNX1 binding intensity [2]	RUNX1 binding intensity [3]
CAAGAGGAACCGGAACTTTGGAAACCACATTCTTAT	1400	911	1480
CCAACACAGGAAATAATTTGAAACCACAATCAGAAA	1270	1290	3290
TCAATGACAGGAAGTTTTTAAACCACATACGGCTAA	2780	904	1810
AGCTAGGACAGGATGTGAAAACCACACTGACAAAGT	2620	919	3510
GCGATCGGAGCGGAAGTGGAGCTACCGCCACCGCCG	7540	–	1290
AAAGCATTTCCTGCCTTGACTTAACCACAAGACAGG	1880	1460	4320
CCCGGCCACTTCCGCCTATTGCGGGCGTCGGCTAGG	1440	745	4310
GGCCTTCATTACACAGGATGCGGTTGAAATGCATCA	4110	931	1630
GCATTTACGGGCAGGAAATGAAACCACAGAGTACAA	5420	1360	3610
TCTCCCGGAACTGCTCCTTCACCATGATGACCGCTG	590	966	1090
GTTCAGCAGGAAGTGGATGTGGATGTGTGGTTGCCA	3230	826	1290
TCCTAAAGCAGGAAATAGTGAGGCTACCGCAGTGTC	4180	713	1090
CAAGTAATCTGCTCAGGAAGTGGTTTGAATAGAGGA	2540	743	977
CCCACTGCGCCAGGATGTGGTCAGGTCGGTGACGTT	1560	886	3410
CAGGAGCAGTGTAGAGGAAGTGGTTTCCATCACGGA	2630	862	1410
CTCACAGAGCAAGTAGGATGTGGTTTCCAGGGGCTG	781	800	1180
CATTCAGTAAAAGGATGTGGTTTAGAACAGATGAAA	1230	958	2150
GGGAACTGGGGAAGGGGATGTGGTAACCAGAACCAC	543	869	1050
CAAGAGAAAGGAAGTGGAAGCTCTTGTGGTCTGGAA	1460	733	1240
AAGTTGATTTCCGGGTAGTCTGTGGTTTCCTAATCA	1040	1210	3880
GGTGTGTTCTGGGGAGGAAGTGGGTTTTCAGGTTGT	3820	799	1120
AAGTTCTTCCGGGTCTGCAGTCTGTGGTGTGTTTGC	478	810	1710

Sequence	ETS1 binding intensity [1]	RUNX1 binding intensity [2]	RUNX1 binding intensity [3]
ATTTAGGAGGAAGTTTCCAGTACCACAACCTCACAG	430	868	788
AAGTGAAGAGCTTCCGCCGGGAGACCGCGGCTGCAG	592	–	1250
TCCAGCTCCACAGGATGTGGTGAGTGAAGCAGCAAG	2590	694	2380
TTCAACAGGATGTGGGAACTTGACTCTCGCCGCAAA	3560	737	3720
GCACAGGCCGGAAGGAAAAGGGTTGTGGGGCTCATT	1290	814	952
ATGTGCCCAAAGGATGTCACCGCAAAGATCATAGGA	561	1250	1820
AACCCCAAAACGGAAACACCGGAGCCACAAGCTGAG	731	900	1300
GAACCTGGGAGGCGGAAGTTGCGGTTAGCCGAGATC	6030	13500	56300
TTATTTCCGGTGTTGATCTTTTTAGTGGTACCAGGC	3400	1070	2990
AGCCCCTACCACTTCCCCCCACAGCAGTTCTGAGAT	720	1410	2250
GACTTTTACGGAAATAGCAGTCCAAAACCGCGTCTA	691	–	1170
TGATTAAAAACAGGATGTGGGTGAATAGTCATGCAT	4810	759	2490
TGGGCAGGAAGTGGTATCTGATTGTGGTTTTGATTT	3960	1360	8180
GAGGAGGAAAGCGGAAGCGCTGCCCGCAGTGGTAGG	4260	651	1270
TTTTATCCTTCCTTTTTTGTTCTTTGTGGTGGAGGT	465	1840	2040
CAGTGAACAGTTTCCTGTTCCTGTGGTTTTGACTTT	1230	1420	3980
CAACCCGGAAGCACTAACGGAGAAACCGCAACTCGG	729	3460	12700
AACCAAACAGCCACAGGAAGTGGTTTCTGTGATTCA	7840	840	1960
GGACAGGAAGTTCCTGCAGCTTCTACCACAAACCTA	2450	829	1420
GTTGAGTTCCGGGGGAGGTTGAGTTCCTGCGGTCAA	397	1220	2450
GGGTTGGGTGCCGGATGCGGTGAGTGAGGTTCTCAT	2930	917	4260
